# From PubChem BioAssay (NCATS)
# “And” between values parts separate entries of the source, which are not always exact repeats. Identical values can stand only once. Results filed as inconclusive are left out. Some compounds were tested as several samples or in several runs, with calls that do not always agree. A number with no mark means an inactive call. The source made the active and inactive calls. Calls come from the whole dose curve; as a rule, active = well fitted inhibition curve with a large enough effect; inconclusive = small, poorly fitted or top-dose-only effect; inactive = flat fitted curve, though single readings scatter.
# System: HEK293
# Assay: Cytotoxic Profiling of Annotated Libraries Using Quantitative High-Throughput Screening (AID 1296008); note: nearly all actives have a fitted effect of over 60% in size
# Settings: Five cell lines viability, CellTiter-Glo ATP luminescence, 48-72 h; max response: hits give low values
# How it was run: (§1)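 Cytotoxicity was measured as CellTiter-Glo ATP luminescence, read after 10 min at room temperature. Compound treatment of the cells lasted 48 or 72 hr at 37 degrees Celsius in a qHTS format.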
# % is set by controls: 0 for no effect and ±100 for the full control effect; potency is the fitted concentration of half-maximal effect.
SMILES,outcome,Potency,max response
CC(c1cc2ccccc2s1)N(O)C(N)=O (centres undefined),inactive,–,–
Cc1ccnc(NS(=O)(=O)c2ccc(NC(=O)Nc3ccc(S(=O)(=O)Nc4nccc(C)n4)cc3)cc2)n1,–,0.418 µM (active),-3.29%
CNC[C@H](O)c1cccc(O)c1,–,–,1.65% and -9.71%
OC(CCN1CCCCC1)(c1ccccc1)C1CC2C=CC1C2 (centres undefined),inactive,–,–
O=NN(CCCl)C(=O)NCCCl,inactive; activator,–,–
S=C(NCc1ccc2c(c1)OCO2)N1CCN(c2ncnc3c2oc2ccccc23)CC1,–,340 nM (active) and 4.11 µM (active),–
O=C(Nc1ccc(F)c(C(F)(F)F)c1)Nc1nnc(-c2ccncc2)s1,–,–,-22.6% and -26.4%
Cc1c(C)c2c(c(C)c1O)CCC(C)(COc1ccc(CC3SC(=O)NC3=O)cc1)O2 (centres undefined),inactive,–,-17%
NC(N)=NC(=O)c1nc(Cl)c(N)nc1N,–,–,-13.2% and 2.01%
COc1ccc(CCN2CCN(CCCc3ccccc3)CC2)cc1OC,–,6.51 µM (active),-22.2%
O=c1n(CCCN2CCN(c3cccc(Cl)c3)CC2)nc2ccccn12,–,–,2.07% and 1.71%
Cc1[nH]c(=O)c(C#N)cc1-c1ccncc1,inactive,–,-9.35%
COc1cc(Nc2ncc3c(n2)-c2ccc(Cl)cc2C(c2c(F)cccc2OC)=NC3)ccc1C(=O)O,–,23.1 µM (active),-33.7%
N=c1nc(N2CCCCC2)cc(N)n1O,inactive,–,3.36%
CC(C[N+](C)(C)C)OC(N)=O (centres undefined),inactive,–,3.57%
c1ccc([C@H]2CN3CCSC3=N2)cc1,inactive,–,-11.1%

SMILES,outcome,Potency,max response
CCCCNc1cc(C(=O)O)cc(S(N)(=O)=O)c1Oc1ccccc1,inactive,–,2.91%
CCN(CC)CCCC(C)Nc1ccnc2cc(Cl)ccc12 (centres undefined),inactive,–,–
CC(C=CC1=C(C)CCCC1(C)C)=CC=CC(C)=CC(=O)O,inactive,–,1.74%
Cc1cn[nH]c1,inactive,4.69 µM (active),–
CC(C)OC(=O)C1=CN(C(=O)c2ccc(F)c(F)c2)CC(C)(C)c2c1[nH]c1ccccc21,–,–,-9.23% and -19.6%
CC(C)NCC(O)COc1ccc(COCCOC(C)C)cc1 (centres undefined),–,–,4.07% and -17.2%
COc1ccc([C@@H]2CC(=O)c3c(O)cc(O[C@@H]4O[C@H](CO[C@@H]5O[C@@H](C)[C@H](O)[C@@H](O)[C@@H]5O)[C@@H](O)[C@H](O)[C@@H]4O)cc3O2)cc1O,inactive,–,–
Cc1[nH]c(=O)c(C#N)cc1-c1ccc2nccn2c1,–,–,3.47%
CC(=O)Oc1ccccc1C(=O)O,inactive,–,1.6%
CCc1ccc(CCOc2ccc(CC3SC(=O)NC3=O)cc2)nc1 (centres undefined),inactive,–,-6.03%
NC(=O)c1cnccn1,inactive,–,-0.963%
Cc1cnc(NC(=O)C2=C(O)c3ccccc3S(=O)(=O)N2C)s1,inactive,–,-0.932%
O=C1CCC(N2C(=O)c3ccccc3C2=O)C(=O)N1 (centres undefined),inactive,–,-7.21%
C[C@H](NC(=O)Cc1cc(F)cc(F)c1)C(=O)N[C@@H]1C(=O)N(C)c2ccccc2-c2ccccc21,–,–,-10.7%
Cc1cnc(Nc2ccc(OCCN3CCCC3)cc2)nc1Nc1cccc(S(=O)(=O)NC(C)(C)C)c1,–,5.17 µM (active),0.504%

# System: HaCat
# Assay: as above
# Settings: Five cell lines viability, CellTiter-Glo ATP luminescence, 48-72 h; max response: hits give low values
# How it was run: as §1
SMILES,max response,Potency,outcome
CC(c1cc2ccccc2s1)N(O)C(N)=O (centres undefined),-0.226% and -8.25%,–,–
Cc1ccnc(NS(=O)(=O)c2ccc(NC(=O)Nc3ccc(S(=O)(=O)Nc4nccc(C)n4)cc3)cc2)n1,-9.99%,1.48 µM (active),–
CNC[C@H](O)c1cccc(O)c1,-21.3%,–,inactive
OC(CCN1CCCCC1)(c1ccccc1)C1CC2C=CC1C2 (centres undefined),-0.0685%,–,inactive
S=C(NCc1ccc2c(c1)OCO2)N1CCN(c2ncnc3c2oc2ccccc23)CC1,-0.756% and -9.04%,–,–
O=C(Nc1ccc(F)c(C(F)(F)F)c1)Nc1nnc(-c2ccncc2)s1,2.71%,–,inactive
Cc1c(C)c2c(c(C)c1O)CCC(C)(COc1ccc(CC3SC(=O)NC3=O)cc1)O2 (centres undefined),–,–,inactive
NC(N)=NC(=O)c1nc(Cl)c(N)nc1N,-3.73%,–,inactive
COc1ccc(CCN2CCN(CCCc3ccccc3)CC2)cc1OC,–,–,inactive
O=c1n(CCCN2CCN(c3cccc(Cl)c3)CC2)nc2ccccn12,-8.88%,–,inactive
Cc1[nH]c(=O)c(C#N)cc1-c1ccncc1,4.3% and 4.05% and -9.78%,–,–
N=c1nc(N2CCCCC2)cc(N)n1O,–,–,inactive
CC(C[N+](C)(C)C)OC(N)=O (centres undefined),–,–,inactive
CCN(CC)CCCC(C)Nc1ccnc2cc(Cl)ccc12 (centres undefined),–,–,inactive
CC(C=CC1=C(C)CCCC1(C)C)=CC=CC(C)=CC(=O)O,–,–,inactive
Cc1cn[nH]c1,-8.18%,–,inactive
CC(C)OC(=O)C1=CN(C(=O)c2ccc(F)c(F)c2)CC(C)(C)c2c1[nH]c1ccccc21,-4.65%,–,–
COc1ccc([C@@H]2CC(=O)c3c(O)cc(O[C@@H]4O[C@H](CO[C@@H]5O[C@@H](C)[C@H](O)[C@@H](O)[C@@H]5O)[C@@H](O)[C@H](O)[C@@H]4O)cc3O2)cc1O,-2.14% and 4.84%,–,–
Cc1[nH]c(=O)c(C#N)cc1-c1ccc2nccn2c1,-13.2% and -27.6%,–,–
CCOC(=O)C1=C[C@]2(CC)CCCN3CCc4c(n1c1ccccc41)[C@@H]32,-26.7% and -18%,–,–
O=C1CCCC2=C1C(c1[nH]ncc1Cl)N=C(Nc1nc3ccccc3o1)N2 (centres undefined),-0.0608%,–,inactive
CCc1ccc(CCOc2ccc(CC3SC(=O)NC3=O)cc2)nc1 (centres undefined),–,–,inactive
NC(=O)c1cnccn1,-6.4%,–,inactive
Cc1cnc(NC(=O)C2=C(O)c3ccccc3S(=O)(=O)N2C)s1,–,–,inactive
O=C1CCC(N2C(=O)c3ccccc3C2=O)C(=O)N1 (centres undefined),2.55%,–,inactive
C[C@H](NC(=O)Cc1cc(F)cc(F)c1)C(=O)N[C@@H]1C(=O)N(C)c2ccccc2-c2ccccc21,-1.56%,–,inactive
Cc1cnc(Nc2ccc(OCCN3CCCC3)cc2)nc1Nc1cccc(S(=O)(=O)NC(C)(C)C)c1,2.79%,5.8 µM (active),–
C[C@@H]1CN(Cc2ccc(F)cc2)[C@@H](C)CN1C(=O)c1cc2c(C(=O)C(=O)N(C)C)cn(C)c2cc1Cl,-4.64%,–,inactive
